Assay [1] can be described thus: optical density shifts of acrAB sulA E. coli – strain DRC41, OD650, 48 h, E. coli filamentation inducer project, primary screen (AID 1152).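 Also: E. coli MC1000 strain DRC41 lacking acrAB efflux pump and sulA.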 The conditions noted are these: higher = more signal, called active from +8 up or from −8 down.
Assay [2] can be described thus: probe aLefty1 binding on compound microarray – biochemical, small-molecule microarray, 635/667 nm fluorescence, primary screen (AID 1153).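 Also: score merges spot fluorescence with signal-to-noise ratio from the scanned slide images.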 The conditions noted are these: higher = more signal.
The nature of assay [3]: plasmodial surface anion channel blockers, osmotic lysis – cell-based, P. falciparum Indochina, OD700, 1 h, primary screen (AID 1154). As to conditions: P. falciparum Indochina infected RBC osmotic lysis, higher = more signal, called active from +8 up or from −8 down.
The nature of assay [4]: plasmodial surface anion channel blockers, osmotic lysis – cell-based, P. falciparum Indochina, OD700, 2 h, primary screen (AID 1155).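 Also: lysis reports solute entry through the parasite surface anion channel PSAC.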 As to conditions: P. falciparum Indochina infected erythrocytes, higher = more signal, called active from +8 up or from −8 down.
Assay [5] in a line: changes in parasitized red cell lysis, either direction – P. falciparum Indochina, OD700, 3 h, PSAC antagonist project, primary screen (AID 1156). As to conditions: P. falciparum-infected erythrocytes, osmotic lysis, higher = more signal, called active from +8 up or from −8 down.
Assay [6] can be described thus: plasmodial surface anion channel blockers, osmotic lysis – cell-based, P. falciparum Indochina, OD700, 18 h, primary screen (AID 1157). As to conditions: P. falciparum Indochina infected erythrocytes, osmotic lysis OD700, 18 h; higher = more signal, called active from +8 up or from −8 down.
Assay [7] can be described thus: S6 kinase pathway phospho-S6 level changes – cell-based, A549, cytoblot, luminescence, serum-stimulated, primary screen (AID 1158).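 Also: serum-stimulated A549 lung adenocarcinoma cells; signal is phosphorylated S6 detected by cytoblot immunostaining with HRP secondary.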 The conditions noted are these: 5 h, higher = more signal.
Assay [8] deals with NADPH oxidase 2 (Homo sapiens) (UniProt P04839). The assay is described as follows: compounds shifting NOX2 Amplex Red fluorescence – cell-based, HEK293-NOX2, PMA-stimulated, NOX inhibitor project, primary screen (AID 1159). Also: test concentration not given here. The conditions noted are these: 45 min, higher = more signal, called active from +8 up or from −8 down.
Chain of NADPH oxidase 2 (Homo sapiens) (P04839 whole entry, looked up): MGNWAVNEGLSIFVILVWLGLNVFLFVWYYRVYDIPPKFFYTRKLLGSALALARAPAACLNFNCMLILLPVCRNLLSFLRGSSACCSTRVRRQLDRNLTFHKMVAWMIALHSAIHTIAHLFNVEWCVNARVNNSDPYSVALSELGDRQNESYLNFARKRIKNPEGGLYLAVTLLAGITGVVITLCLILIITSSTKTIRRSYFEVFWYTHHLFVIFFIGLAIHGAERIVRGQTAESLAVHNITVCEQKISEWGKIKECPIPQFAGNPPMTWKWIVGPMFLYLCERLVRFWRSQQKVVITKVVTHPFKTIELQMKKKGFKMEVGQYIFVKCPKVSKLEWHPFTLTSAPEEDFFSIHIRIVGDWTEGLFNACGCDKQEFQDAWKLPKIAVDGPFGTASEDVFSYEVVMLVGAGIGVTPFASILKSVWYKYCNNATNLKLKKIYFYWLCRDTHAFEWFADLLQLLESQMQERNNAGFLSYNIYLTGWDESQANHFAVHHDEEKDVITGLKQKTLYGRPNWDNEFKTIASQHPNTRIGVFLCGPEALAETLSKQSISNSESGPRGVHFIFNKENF
Assay [9] addresses NADPH oxidase 4 (Homo sapiens) (UniProt Q9NPH5). The assay is described as follows: compounds shifting NOX4 Amplex Red fluorescence – cell-based, HEK293-NOX4, tetracycline-induced, NOX inhibitor project, primary screen (AID 1160). As to conditions: HEK293-NOX4, Amplex Red H2O2 fluorescence, 45 min; higher = more signal, called active from +8 up or from −8 down.
For assay [10], the target named is NADPH oxidase 5 (Homo sapiens) (UniProt Q96PH1). The assay is described as follows: compounds shifting NOX5 Amplex Red fluorescence – cell-based, HEK293-NOX5, NOX inhibitor project, primary screen (AID 1161). As to conditions: HEK293-NOX5, ionomycin, 45 min, higher = more signal.
Chain of NADPH oxidase 5 (Homo sapiens) (Q96PH1 whole entry, looked up): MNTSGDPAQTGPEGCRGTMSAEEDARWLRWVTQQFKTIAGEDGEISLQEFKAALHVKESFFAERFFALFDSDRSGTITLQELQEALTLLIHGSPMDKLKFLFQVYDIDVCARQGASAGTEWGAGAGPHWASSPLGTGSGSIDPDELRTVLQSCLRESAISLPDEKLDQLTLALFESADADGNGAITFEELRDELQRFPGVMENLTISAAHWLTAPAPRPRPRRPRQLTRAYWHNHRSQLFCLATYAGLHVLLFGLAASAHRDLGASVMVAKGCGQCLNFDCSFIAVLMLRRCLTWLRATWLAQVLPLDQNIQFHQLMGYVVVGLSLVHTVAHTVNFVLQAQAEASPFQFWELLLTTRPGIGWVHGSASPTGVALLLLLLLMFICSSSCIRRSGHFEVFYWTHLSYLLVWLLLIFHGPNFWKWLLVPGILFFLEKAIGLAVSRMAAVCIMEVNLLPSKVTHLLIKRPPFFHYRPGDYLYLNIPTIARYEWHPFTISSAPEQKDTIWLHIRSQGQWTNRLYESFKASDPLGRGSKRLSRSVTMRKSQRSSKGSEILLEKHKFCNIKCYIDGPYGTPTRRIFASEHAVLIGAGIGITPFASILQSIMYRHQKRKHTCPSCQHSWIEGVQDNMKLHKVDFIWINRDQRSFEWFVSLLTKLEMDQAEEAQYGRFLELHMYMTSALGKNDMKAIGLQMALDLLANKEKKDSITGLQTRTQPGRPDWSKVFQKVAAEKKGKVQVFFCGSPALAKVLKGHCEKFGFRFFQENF
The nature of assay [11]: compound effects on lung adenocarcinoma cell viability – A549, calcein-AM fluorescence, 48 h, basal, profiling panel (AID 1162). Also: test concentration not given here. The conditions noted are these: higher = more signal.
Assay [12] can be described thus: compound effects on differentiated 3T3-L1 adipocyte viability – cell-based, 3T3-L1 adipocytes, calcein-AM fluorescence, 48 h, basal, profiling panel (AID 1163). Also: test concentration not given here. As to conditions: 3T3-L1 adipocytes viability, higher = more signal.
A short description of assay [13]: compound effects on hepatocellular carcinoma cell viability – HepG2, calcein-AM fluorescence, 48 h, basal, profiling panel (AID 1164). Also: test concentration not given here. As to conditions: higher = more signal.
Assay [14] in a line: compound effects on multiple myeloma cell viability – MM1S, calcein-AM fluorescence, 48 h, basal, profiling panel (AID 1165). Also: test concentration not given here. As to conditions: higher = more signal.
The nature of assay [15]: calcein-AM signal in unstimulated myeloma cells – cell-based, calcein-AM fluorescence, 48 h, PK04 Diversity Set, profiling panel (AID 1166).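 Also: cells grown under basal conditions without added stimulus; test concentration not given here.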 The conditions noted are these: RPMI8226 myeloma viability, higher = more signal.
Assay [16] is described as follows: JC-1 mitochondrial signal, unstimulated HepG2 cells – cell-based, JC-1 fluorescence, 24 h, 100 nL compound, profiling panel (AID 1167). Also: test concentration not given here. As to conditions: HepG2 mitochondrial potential, higher = more signal.
Assay [17] in a line: JC-1 mitochondrial signal, unstimulated adipocytes – cell-based, JC-1 fluorescence, 3T3-L1 adipocytes, 24 h, 100 nL compound, profiling panel (AID 1168). Also: test concentration not given here. As to conditions: JC-1 mitochondrial fluorescence, higher = more signal, called active from +8 up or from −8 down.
Assay [18] can be described thus: JC-1 mitochondrial signal, unstimulated myeloma cells – cell-based, JC-1 fluorescence, RPMI8226, 24 h, 100 nL compound, profiling panel (AID 1169). Also: test concentration not given here. As to conditions: JC-1 mitochondrial potential fluorescence, higher = more signal.
Assay [19] can be described thus: JC-1 mitochondrial signal, unstimulated MM1S myeloma – cell-based, JC-1 fluorescence, 24 h, 100 nL compound, profiling panel (AID 1170). Also: test concentration not given here. The conditions noted are these: MM1S mitochondrial potential, higher = more signal.
Assay [20] is described as follows: resazurin metabolic signal in A549 cells – cell-based, resazurin fluorescence, 24 h, PK04 Diversity Set, profiling panel (AID 1171). Also: test concentration not given here. As to conditions: A549 viability, higher = more signal, called active from +8 up or from −8 down.

The text below walks through data of PubChem BioAssay.

The source made the active and inactive calls.

Chain of NADPH oxidase 4 (Homo sapiens) (Q9NPH5 whole entry, looked up): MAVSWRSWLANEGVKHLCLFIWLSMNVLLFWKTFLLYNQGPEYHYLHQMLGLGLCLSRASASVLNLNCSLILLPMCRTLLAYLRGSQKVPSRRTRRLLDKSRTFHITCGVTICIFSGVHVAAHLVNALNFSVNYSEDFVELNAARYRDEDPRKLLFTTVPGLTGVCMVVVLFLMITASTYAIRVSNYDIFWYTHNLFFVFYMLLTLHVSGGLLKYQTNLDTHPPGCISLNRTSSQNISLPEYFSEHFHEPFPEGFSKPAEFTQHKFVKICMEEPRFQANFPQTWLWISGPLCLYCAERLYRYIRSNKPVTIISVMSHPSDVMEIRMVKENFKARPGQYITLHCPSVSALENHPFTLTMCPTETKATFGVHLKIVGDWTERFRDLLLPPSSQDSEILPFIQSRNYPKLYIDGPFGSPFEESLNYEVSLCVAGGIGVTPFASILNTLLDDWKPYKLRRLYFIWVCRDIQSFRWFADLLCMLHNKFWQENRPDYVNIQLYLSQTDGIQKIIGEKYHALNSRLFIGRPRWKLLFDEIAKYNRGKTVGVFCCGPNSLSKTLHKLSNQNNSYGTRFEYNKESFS

In the case of `CCOC(=O)C[C@H]1[C@H](OC(=O)c2ccc(C(=O)c3ccccc3)cc2)[C@@H](NC(=O)c2ccc3ccccc3c2)c2cc(OCCCO)ccc2N1C(=O)Cc1ccc(OC)cc1`, the z-score was 0.739 (inactive) in assay [1]; 6.12 (inactive) in assay [3]; 0.448 (inactive) in [4]; 0.337 (inactive) in [5]; 0.184 (inactive) in [6]; 0.742 in assay [7]. For the same compound, the z-score in [8] was -0.992 (inactive); in assay [9], 0.557 (inactive); in assay [10], 0.161; in assay [11], -0.0783; in assay [12], 0.539; in assay [13] it was 0.294. Further, the z-score is 0.655 in [14]; 0.39 in assay [15]; 1.32 in assay [16]; -0.808 (inactive) in [17]; -0.716 in assay [18]; -0.51 in assay [19]. The z-score in assay [20] was 0.0571 (inactive). Also, the composite z-score in assay [2] was 0.138.

For `[N-]=[N+]=NCc1ccccc1[C@@H]1OC(c2ccc(OCCCO)cc2)=N[C@]1(Cc1ccccc1)C(=O)NCC(O)CO` (stereo not given in full), the z-score in assay [1] is -0.0722 (inactive); in [3], 13.5 (active); in assay [4], 1.15 (inactive); in assay [5], 0.942 (inactive); in assay [6] it was 0.123 (inactive); in assay [7], -0.319. The z-score in [8] was -0.847 (inactive); in [9], 1.7 (inactive); in assay [10], -0.0855; in assay [11] it was 0.939; in assay [12], -1.16; in assay [13] it was 0.78. The z-score is -1.07 in [14]; -0.596 in [15]; -0.474 in assay [16]; -0.672 (inactive) in [17]; -0.596 in assay [18]; -0.471 in assay [19]. Also, the z-score in [20] is 0.424 (inactive). The same compound returned a composite z-score in assay [2] of 0.484.

Take `O=C(CS)NCCCCCCNC(=O)[C@@H]1C[C@@H]2C(=O)NCC(=O)N2[C@@H]1c1cccc(OCCO)c1`: the z-score in [1] was 0.74 (inactive); in assay [3], 3.29 (inactive); in [4], 0.156 (inactive); in assay [5], 2.38 (inactive); in assay [6] it was 0.104 (inactive); in [7], 0.59. The z-score in [8] was 1.54 (inactive); in [9] it was 0.845 (inactive); in [10] it was 0.711; in [11], 0.861; in assay [12], -0.356; in assay [13], 0.381. In addition, the z-score in assay [14] is 0.38; in assay [15], 0.754; in assay [16], 0.502; in assay [17], 0.475 (inactive); in assay [18], 0.116; in assay [19], -0.502. In assay [20], the z-score was -0.489 (inactive). Moreover, the composite z-score in [2] was -0.887.

Regarding `COC(=O)C[C@H]1O[C@]2(C(=O)N(C)c3ccccc32)[C@@H](C)[C@@H]1[Si](C)(C)F`, the z-score in assay [1] is 2.91 (inactive); in assay [3] it was -0.0899 (inactive); in assay [4] it was -0.562 (inactive); in assay [5] it was -0.338 (inactive); in assay [6], -2.12 (inactive); in assay [7], 1.26. Moreover, the z-score in assay [8] is -0.771 (inactive); in assay [9], 0.555 (inactive); in [10], 1.45; in assay [11], 0.0967; in [12] it was 0.587; in [13] it was 1.21. Besides, the z-score in [14] is 0.0544; in assay [15], -0.804; in [16] it was 0.65; in assay [17], -0.125 (inactive); in assay [18], 0.452; in assay [19], 0.632. In [20], the z-score is 2.22 (inactive). The composite z-score in assay [2] came out at 0.0982.

As to `O=C(c1ccccc1)N1C(=O)[C@]2(COC(c3ccc(OCCCO)cc3)=N2)Cc2ccccc21`, the z-score in assay [1] was -0.788 (inactive); in [3], 27.1 (active); in [4], 17.8 (active); in assay [5], 3.39 (inactive); in [6], 1.35 (inactive); in assay [7] it was -0.394. Besides, the z-score was -0.0343 (inactive) in assay [8]; 0.0715 (inactive) in [9]; -1.69 in assay [10]; -0.525 in [11]; 0.6 in assay [12]; -0.92 in [13]. For the same compound, the z-score in assay [14] was -1.72; in assay [15], -3.77; in assay [16] it was -1.23; in assay [17], -0.03 (inactive); in [18] it was -1.26; in assay [19], -1.49. The z-score in assay [20] was -0.272 (inactive). In [2], this compound gave a composite z-score of 0.638.
